Shown are actives, neighbours in structure and some others; about 1.7% of the full set was active somewhere.
N-glyco inh: N-linked glycosylation inhibition | D54 ERlucT glycosylation luciferase reporter, 24 h; percent of 100 nM tunicamycin response | actives 0.23% (n = 360,000) | reporter increase, % at 12.5 µM | AID 588692;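 active means mean luciferase reporter signal, scaled so untreated is 0 and the glycosylation-blocking control 100, at or above a set limit in every replicate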;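 further: luciferase carries N-glycosylation sites so blocking glycosylation raises the light; 0% = median of neutral control wells and 100% = median of 100 nM tunicamycin wells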
H9c2 protect: protects H9c2 cardiomyocytes from peroxide injury. H2O2 injury protection, ATPLite, 2 h. protection from H2O2 cell death, % at 20 µM. actives 0.63% (n = 360,000);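 active means compounds giving at least 50% protection of heart cells from peroxide-induced death in the single-dose screen, raw or plate-pattern-corrected value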;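 further: 0% = DMSO wells with peroxide and 100% = DMSO wells without peroxide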
Vif inh: inhibitors of HIV Vif; HEK293T cells, Vif self-association by quenched fluorescence, imaging, 24 h; inhibition, % at 7.49 µM; actives 0.35% (n = 340,000); AID 602346; in the data active means inhibition above about 50%, passing the limit was not always enough
ARNT TACC3 PPI: disruptors of human ARNT/TACC3 interaction; Q9Y6A5; AlphaScreen His-ARNT PAS-B/GST-TACC3 binding, luminescence; TACC3 fragment carries E629A point mutation; inhibition, % at 9.99 µM; actives 0.66% (n = 390,000);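 active means mean inhibition of replicates at least 50% and at least half of replicates each reaching 50%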;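 further: 0% = complete ARNT plus TACC3 wells and 100% = ARNT alone without TACC3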
aDG glyco act: alpha-DG glycosylation activation; AID 624168; activation, % at 10 µM; Pro5-aDG cells, alpha-DG glycosylation AlphaScreen (IIH6); 0% Pro5, 100% B10-LARGE cell signal; actives 0.22% (n = 360,000);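 active means activation of at least 8% versus controls, or a plate z-score of at least 8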;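 further: Pro5 are CHO cells carrying HIG-tagged alpha-DG that lacks glycosylation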
Numbers without * were called inactive; / = no result given.

SMILES | N-glyco inh | H9c2 protect | Vif inh | ARNT TACC3 PPI | aDG glyco act
c1ccc(-c2nc3c(ccc4ccccc43)[nH]2)nc1 | 2.8 | -7.7 | -14.6 | 56.8* | 1.4
O=C(N/N=C/c1cn(-c2ccccc2)nc1-c1cccs1)c1ccncc1 | 4.2 | 53.6* | -6.2 | 0.1 | 0.3
COc1cccc(NC(=O)C[C@@H]2CC[C@@H]3[C@H](COc4ccc(NC(=O)c5ccccc5F)cc4C(=O)N3C)O2)c1 | / | / | / | 0.7 | /
Cc1cccc2nc(CSc3nc4ccc([N+](=O)[O-])cc4[nH]3)c(Br)n12 | 2.2 | 38.6 | 54.4* | -17.2 | 0.3
COc1ccc(-c2cc(C(=O)N3CCN(c4ccccc4)CC3)c3ccccc3n2)cc1OC | -1.4 | 54.3* | -10.4 | 6.3 | -0.8
CNC[C@@H]1OCCCC[C@@H](C)Oc2ccc(NC(=O)Nc3ccccc3)cc2C(=O)N([C@@H](C)CO)C[C@H]1C | / | / | / | 21.3 | /
NC(=S)N=Nc1c(O)cc(O)c2[nH]c(=O)ccc12 | 1.1 | -7.5 | -3.5 | 64.1* | 0.2
COc1ccc(NC(=O)c2cc3c(=O)n(C)c4ccccc4c3n2C)cc1Cl | 2.5 | 7.9 | -4.2 | 1.2 | -0.2
Cc1noc(C)c1NC(=O)Nc1ccc2c(c1)C(=O)N(C)[C@H]1CC[C@@H](CC(=O)NCc3ccc(Cl)cc3)O[C@H]1CO2 | / | / | / | -3.3 | /
O=C(NCC1CC1)[C@H]1[C@H](CO)[C@H]2Cn3c(ccc(-c4ccncc4)c3=O)[C@H]2N1Cc1cocn1 | / | / | / | 5.7 | /
CCn1nc(C(=O)NNC(=O)c2cc(Cl)ccc2OC)c2ccccc2c1=O | 1.9 | 66.4* | 6.5 | 2.6 | -0.3
CC(=O)Oc1cccc(N2C(=O)c3cccc4c([N+](=O)[O-])ccc(c34)C2=O)c1 | 12.3 | -10.1 | 118.4* | 1.1 | -0.2
Cc1ccc2nc(/C(C#N)=C/c3cn[nH]c3-c3ccc(F)cc3)[nH]c2c1 | 31.5* | 24.0 | -26.7 | -2.3 | -0.2
C/C=C/c1ccc([C@H]2[C@@H](CNC(=O)NC(C)C)N(C(=O)C3CC3)[C@H]2CO)cc1 | / | / | / | 2.0 | /
COc1ccc(NC(=O)CSc2ccc(-c3ccccn3)nn2)cc1OC | -0.6 | 10.4 | -11.0 | / | 0.8
CC1CCN(C(=O)CSc2nc3ccccc3c(=O)[nH]2)CC1 | -0.6 | 44.4 | -9.7 | 3.1 | -0.1
CC1(C)SC(=S)N(/N=C/c2cccnc2)C1N(O)C(=O)Nc1ccccc1 (stereo not given) | -0.5 | -0.3 | 2.2 | -11.9 | 0.0
C[C@@H]1CCCCO[C@@H](CN(C)C(=O)NC2CCCCC2)[C@H](C)CN([C@H](C)CO)C(=O)c2cc(NC(=O)Cc3ccccc3)ccc2O1 | / | / | / | -2.6 | /
CC(C)(C)NC(=O)CON=C1c2ccccc2-c2ccccc21 | -8.3 | -10.3 | -12.5 | -2.9 | 0.3
O=C(C[C@@H]1C=C[C@@H](NC(=O)Nc2ccc(C(F)(F)F)cc2)[C@@H](CO)O1)NCc1cc(F)cc(F)c1 | / | / | / | 2.9 | /
C[C@@H]1CCCCO[C@H](CN(C)C(=O)c2ccccc2)[C@H](C)CN([C@@H](C)CO)C(=O)c2cc(NS(C)(=O)=O)ccc2O1 | / | / | / | 5.5 | /
CC(=O)N(C)C[C@@H]1Oc2ncc(C#C[C@@H](C)O)cc2C(=O)N([C@@H](C)CO)C[C@H]1C | / | / | / | -4.1 | /
COc1ccc(S(=O)(=O)Nc2ccc3c(c2)C(=O)N(C)C[C@H](OC)[C@H](C)CN[C@@H](C)CO3)cc1 | / | / | / | 1.7 | /
COc1cccc(-c2ccc3c(c2)[C@H]2[C@H](CCN2S(=O)(=O)c2ccccc2F)[C@H](CO)N3C)c1 | / | / | / | 22.7 | /
NC(=O)c1ccccc1OCC(=O)Nc1cccnc1Cl | 1.2 | 52.6* | -1.9 | -0.3 | 0.0
SMILES | N-glyco inh | H9c2 protect | Vif inh | ARNT TACC3 PPI | aDG glyco act
COc1ccccc1C(=O)COC(=O)c1cc(=O)[nH]c2ccccc12 | -0.4 | -4.9 | 8.5 | -0.2 | 0.2
COc1cc(NCCCCCCCN)c2ncccc2c1 | -1.8 | -12.6 | -2.3 | 16.5 | 0.4
Cc1c(C=O)c2ccccn2c1C(=O)c1ccc(Cl)c([N+](=O)[O-])c1 | 0.6 | 51.2* | -0.5 | -5.2 | 0.6
COc1cc(CNC(C)(C)CO)cc(Br)c1OCc1ccccc1 | 2.0 | 1.7 | 55.8* | 2.3 | 1.1
CCC(=O)Nc1ccc2c(c1)OC[C@H](C)N(C(=O)c1ccc(F)cc1)C[C@@H](C)[C@H](OC)CN(C)C2=O | / | / | / | 2.8 | /
O=c1c2ccccc2nnn1CSc1nnc(Nc2ccccc2)s1 | -0.3 | -4.5 | 50.6* | -10.9 | -0.2
O=C1OC(Nc2ncccn2)c2ccccc21 (stereo not given) | 2.7 | 1.0 | 17.0 | -12.5 | 0.0
CCN=c1scc(C)n1/N=C/c1cc(Br)c(O)c(Br)c1 | -4.3 | 0.1 | -5.2 | 12.8 | -0.4
O=C(NC1CCCCC1)N[C@@H]1CC[C@H](CCNS(=O)(=O)c2ccc(Cl)cc2)O[C@H]1CO | / | / | / | -3.8 | /
COc1cccc(/C=N/Nc2nc3ccccc3n3cnnc23)c1 | 4.0 | 56.6* | 3.7 | 0.4 | -0.3
CCCNC(=S)Nc1ccc2nc(-c3ccccn3)c(-c3ccccn3)nc2c1 | 0.9 | 7.6 | 4.6 | 56.6* | -0.1
NNC(=O)c1nc[nH]c1C(=O)Nc1ccccn1 | 2.6 | 6.5 | -0.5 | 47.8* | -0.4
COc1cc(NC(=O)c2ccc(-c3cccnc3)c3ccoc23)cc(OC)c1OC | 0.1 | 25.2 | -3.2 | / | -0.5
O=CNc1cc(-c2ccc(C(=O)NC3CC3)cc2)cn2c(-c3ccc(F)c(Cl)c3)cnc12 | -3.1 | 59.9* | -1.2 | / | 1.3
CCOC(=O)c1ccc(NC(=O)c2nc[nH]c2C(=O)NCCCCCNC(=O)OC(C)(C)C)cc1 | -3.2 | 79.2* | -10.4 | 0.1 | -0.1
S=c1[nH]nc(-c2ccccn2)n1/N=C/c1cccc(Cl)c1 | -0.5 | 24.3 | -8.8 | 61.1* | -0.4
Cc1ccc(-c2cc(C(=O)OCC(=O)NC3CC3)c3ccccc3n2)cc1 | 2.4 | -6.8 | 4.8 | 2.7 | 0.1
C[C@H](CO)N1C[C@H](C)[C@@H](CN(C)Cc2ccc(Oc3ccccc3)cc2)Oc2ccc(NC(=O)Nc3cccc4ccccc34)cc2CC1=O | / | / | / | 76.4* | /
CCOC(=O)Nc1oc2ccccc2c(=O)c1C | -0.6 | -3.4 | 24.6 | 1.0 | 0.1
Cc1nc2c(-c3ccc(Cl)cc3)c(C)[nH]n2c(=O)c1Cc1ccccc1 | -12.8 | -14.8 | -0.1 | 7.9 | 12.1*
COc1cc2ccccc2cc1C(=O)NNC(=O)c1ccccc1O | -3.3 | 51.6* | -7.3 | -5.1 | 1.0
O=S1(=O)N=C(N(CCO)/N=C/c2ccccc2)c2ccccc21 | 1.9 | 6.8 | 0.7 | / | 0.2
NNc1ccc(S(=O)(=O)N2CCCCC2)cn1 | -0.6 | 5.2 | 6.4 | 53.8* | 0.0
CCN1CCN(c2ccc(S(=O)(=O)N3CCCCC3)cc2NC(=O)/C=C/c2ccc(OC(F)F)cc2)CC1 | -5.2 | -9.9 | 28.6 | / | 0.7
Cc1nc(C(F)(F)F)c(C(=O)N/N=C(\N)c2ccccn2)s1 | 2.4 | 22.7 | -3.0 | 62.3* | 1.2

Assay outcomes: PubChem BioAssay, several laboratories
